Hits are enriched below; roughly 0.71% of the tested compounds scored in any of these assays.
GoLoco inh red – inhibitors of human Gai1-RGS12 GoLoco interaction (red fluorophore). Gai1:RGS12 GoLoco peptide FP, rhodamine, 10 min. AID 880. hit rate 0.44% among 230,000. Potency, µM (top dose mostly 61.6 µM), inactives show top-dose activity, negative = inhibition, actives largely listed as inhibitors; active means well fitted inhibition curve with a large enough effect, not every such curve was filed as active; inactive means no such curve, though single readings can be large or run the other way; further: potency means the concentration at half of the fitted maximal effect; on the % scale 0 is the no-effect control and ±100 the full control effect; nearly all actives have a fitted effect of over 30% in size
TexasRed fluor – counter-screen for TRb-SRC2 inhibitors: fluorescence interference. Potency, µM (doses to about 106 µM), for the others: top-dose fluorescence change, negative = quenching. AID 1479. TRb/SRC2 Texas Red total fluorescence interference. hit rate 0.29% among 280,000; active means well fitted curve in either direction with a large enough effect; inconclusive means small, poorly fitted or top-dose-only effect; further: potency means the concentration at half of the fitted maximal effect; on the % scale 0 is the no-effect control and ±100 the full control effect
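Human TRb ligand-binding domain at 0.6 uM with 20 nM Texas Red SRC2 peptide in Tris buffer containing 1 uM T3 and 5% DMSO, incubated with compound 5 h at ambient temperature. Total fluorescence (555/632 nm) calculated as parallel + 2 × perpendicular.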
Epigenetic derep – epigenetic control regulation, reporter derepression | murine LDR cells, GFP reporter derepression, 30 h | Potency, µM (doses to about 53.9 µM), for the others: at the highest dose GFP activation, actives largely listed as activators | hit rate 0.2% among 280,000; further: potency means the concentration at half of the fitted maximal effect; % of control where 0% means no effect; nearly all actives have a fitted effect of over 60% in size
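Derepression of a silenced CMV-GFP reporter in murine LDR cells is scored by enumerating GFP-positive cells with a laser-scanning microplate cytometer after 30 hours of treatment at 37 C.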
CBFb-RUNX1 inh – inhibitors of human CBF-beta and RUNX1 interaction; AlphaScreen CBFb-His/RUNX1-biotin binding, biochemical; Potency, µM (series often up to 59.8 µM), without a hit: at the highest dose activity, negative = inhibition, hits mostly inhibitors; Q01196+Q13951; 230,000 tested, under 10 active; AID 1477; further: % of control where 0% means no effect
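Read-out: AlphaScreen. Format: His-CBF-beta with biotinylated RUNX1 (30 nM each) preincubated 20 min, compound 15 min, Ni-chelate plus streptavidin beads 90 min; room temperature throughout.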
TRb-SRC2 inh – TRbeta-SRC2 interaction inhibition; P10828; TRbeta-SRC2 peptide binding, fluorescence polarization; receptor liganded with 1 µM T3; Potency, µM (top dose mostly 106 µM), without a hit: top-dose activity change, negative = inhibition, hits mostly inhibitors; hit rate 0.065% among 280,000; AID 1469;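 further: potency means the concentration at half of the fitted maximal effect; plate controls were bound peptide for no effect and peptide without receptor for full effect; nearly all actives have a fitted effect of over 50% in size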
Target sequence (P10828 whole entry, looked up): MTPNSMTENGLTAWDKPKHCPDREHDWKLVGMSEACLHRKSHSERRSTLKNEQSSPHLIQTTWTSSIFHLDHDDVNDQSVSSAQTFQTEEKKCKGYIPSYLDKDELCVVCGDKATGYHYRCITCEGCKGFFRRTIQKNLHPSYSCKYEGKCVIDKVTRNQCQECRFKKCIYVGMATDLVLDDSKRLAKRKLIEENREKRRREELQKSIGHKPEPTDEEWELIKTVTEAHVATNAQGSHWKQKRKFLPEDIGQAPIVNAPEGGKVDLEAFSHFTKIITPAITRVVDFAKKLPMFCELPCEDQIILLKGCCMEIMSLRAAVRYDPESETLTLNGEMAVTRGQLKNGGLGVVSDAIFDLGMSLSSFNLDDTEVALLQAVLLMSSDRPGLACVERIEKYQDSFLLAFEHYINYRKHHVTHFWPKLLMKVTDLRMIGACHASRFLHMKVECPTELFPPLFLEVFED
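Each compound concentration gave % activity, normalized to unbound and bound Texas Red SRC2 controls, from polarization read after 5 hr ambient incubation with T3-loaded human TRb LBD.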
Numbers without * were called inactive; ? = inconclusive; · = no result given; ! = not confirmed by another sample; [ ] = dose if it differs, or a comment. Unless noted, the call rests on the fitted dose curve; in most records, active means well fitted curve in the direction sought with a large enough effect; inconclusive means small, poorly fitted or top-dose-only effect, or another doubt; inactive means no such curve, though single readings can be large; an effect the other way counts as inactive or inconclusive.

SMILES	GoLoco inh red	TexasRed fluor	Epigenetic derep	CBFb-RUNX1 inh	TRb-SRC2 inh
Cc1[nH]n(-c2ccccc2)c(=S)c1C=Nc1cccc([N+](=O)[O-])c1	12.6µM*	0.1%	-0.4%	-1.6%	2.5%
CC(C)C(=O)OCC(C)(C)C(O)C(C)C (centres undefined)	·	2.1%[201 µM]	·	·	2.0%[201 µM]
N#C/C(=C\c1ccc(OCc2ccc(Cl)cc2Cl)cc1)c1nc2ccccc2[nH]1	·	282µM*[quencher]	?	·	-25.7%[53 µM]
COc1cccc(/C=C/C(=O)OCC(=O)NCC2CCCO2)c1OC (centres undefined)	-21.8%	70.8µM*[quencher]	2.6%	-2.2%	-17.0%[53 µM]
c1ccc(-c2cc(-c3ccccc3)n3ncnc3n2)cc1	-5.1%	-3.8%	0.1%	2.6%	-2.3%
CC1=C(c2ccc(C)c(C)c2)S(=O)(=O)N=C1N1CCC(C(=O)N2CCCCC2)CC1	·	562µM*[quencher]	0.0%	·	-20.1%
Cc1cc(C(=O)COC(=O)CNS(=O)(=O)c2ccc3ccccc3c2)c(C)n1-c1ccccc1	15.7%	200µM*[quencher]	-1.1%	-0.1%	-10.8%
CCOC(=O)C1=NN(c2ccc(Cl)cc2Cl)C(C)(C(=O)OCC)C1 (centres undefined)	·	-1.7%[201 µM]	·	·	4.6%[201 µM]
CCCOCc1ccc(O)c2ncccc12	-4.2%	1.3%	3.55µM*	?	-0.9%
O=C(NCc1cccc(F)c1)C1CCN(C(=O)c2sccc2-n2cccc2)CC1	4.4%	25.1µM*![quencher]	-0.2%	-2.0%	-5.7%
O=C(NCc1ccccc1)C1CCN(C(=O)c2cnn(-c3ccccc3)c2-n2cccc2)CC1	·	31.6µM*[quencher]	0.0%	·	-8.7%
CCN1C(=O)c2ccccc2Sc2ccc(NC(=O)Nc3cccc([N+](=O)[O-])c3C)cc21	·	0.0005µM*[quencher]	2.8%	·	-21.7%
COc1ccccc1CNc1cc(-c2ccccc2Cl)ncn1	8.1%	·	·	·	·
CC(C)(C)NCC(O)COc1nsnc1N1CCOCC1 (centres undefined)	7.4%	-3.7%	-1.2%	19.4%	-2.7%
Cc1ccc(Cl)cc1N1CCN(C(=O)Cn2nc(C)n3c(cc4sccc43)c2=O)CC1	·	79.4µM*[quencher]	0.0%	·	-8.7%
Cc1nc2nc(C(F)(F)F)[nH]n2c(=O)c1Cc1ccccc1	·	-4.4%	0.0%	·	5.2%
C[N+]1(CC(=O)OC2CCCCCCCCCCC2)CCCC1	-36.3%	2.1%	-1.3%	-1.1%	6.9%
COc1ccc(CCNCc2ccc3c(c2)n(C)c(=O)n3C)cc1OC	·	89.1µM*[quencher]	-1.6%	·	-21.7%
COc1ccc(NC(=O)CSc2nc(-c3cccc(C)c3)[nH]c2-c2ccccc2)cc1OC	·	-0.9%	2.6%	·	2.0%
Cc1cc(=O)c2c(O)c3c(O)cc(O)c4c5c(O)cc(O)c6c(O)c7c(=O)cc(C)c8c1c2c(c34)c(c65)c78	4.47µM*	14.1µM*[fluorescent]	5.3%	?	12.6µM*
C1CCCNCC1	22.4µM*	-2.2%	·	6.8%[21.7 µM]	8.5%
CO[Si](OC)(OC)c1ccccc1	·	-0.4%[201 µM]	·	·	-4.4%[201 µM]
COc1ccc(C(=O)OCCc2ccc(O)cc2)cc1	1.6%	-2.3%	-1.2%	-0.3%[2.36 µM]	-6.4%
CC(=O)CC(=O)Nc1ccccc1C	·	-5.4%[201 µM]	·	·	-1.5%[201 µM]
COc1cc(/C=N\Nc2ccc([N+](=O)[O-])cc2)ccc1OCC(=O)Nc1ccc(C)c(C)c1	10.1%	-2.2%	6.31µM*	-0.2%	4.6%
SMILES	GoLoco inh red	TexasRed fluor	Epigenetic derep	CBFb-RUNX1 inh	TRb-SRC2 inh
O=C(O)c1ccc(Cl)c2c1C1C=CCC1C(c1ccccn1)N2 (centres undefined)	10µM*	-2.7%	-0.1%	·	?
O=C1C(=Cc2cccn2-c2ccc(O)cc2)C(=O)c2ccccc21	20µM*	-3.0%	22.4µM*	1.9%	-1.7%
CCc1ccc(NC(=O)c2sc3nc(C)c(C(=O)Nc4ccc(C)cc4C)c(-c4ccco4)c3c2N)cc1	·	-3.0%	17.8µM*	·	-13.3%
C=Cc1ccc(P(c2ccccc2)c2ccccc2)cc1	·	3.2%[201 µM]	·	·	11.3%[201 µM]
Cc1cc(Nc2ccc(O)cc2)ccc1N	28.2µM*	26.7%	·	?	?
O=S(=O)(Nc1ccc(-c2ccc(N3CCCCCC3)nn2)cc1)c1ccc(C(F)(F)F)cc1	·	-16.6%	-1.7%	·	-3.4%
CC(C)c1ccc(/C=C2\C=C(c3ccc4ccccc4c3)OC2=O)cc1	-4.7%[14.2 µM]	·	·	·	·
CN(C)c1ccc(/C=C(\C#N)C(=O)Nc2nc3c(s2)CCN(Cc2ccccc2)C3)cc1	119.1%	-2.5%	7.94µM*	-0.6%	-1.2%
CC(=O)CC1OC(=O)C(Br)=C1NCc1ccccc1 (centres undefined)	11.5%	-0.7%	7.94µM*	2.4%	0.7%
CC(=O)Nc1nonc1NC(C)=O	6.1%	-2.4%	-1.6%	9.6%	1.1%
COc1ccc2c(c1)O[C@@H](c1ccc3c(c1)OCO3)[C@H](OC(=O)N[C@H](C)C1CCCCC1)C2=O	31.6µM*	-1.1%	0.1%	-2.4%	-2.6%
C=CCCCCCCCCCC	·	-1.9%[201 µM]	·	·	4.0%[201 µM]
C[C@H](NC(=O)/C(C#N)=C/c1ccc(O)c(O)c1)c1ccccc1	-37.5%	-6.0%	-0.1%	7.9%	-8.2%
O=C(O)CCC(=O)c1cccc2ccccc12	6.6%	-3.4%	-1.1%	12.1%	-8.8%
CCCCN1C(=O)/C(=C/C=C2\Oc3ccccc3N2CC)SC1=S	119.6%	17.8%[53 µM]	1µM*	-2.2%	24.3%[53 µM]
COc1cc(/C=C2/CC/C(=C/c3ccc(O)c(OC)c3)C2=O)ccc1O	36.6%	?	25.1µM*	-12.5%	26.3%
CC(C=CC1=C(C)CCCC1(C)C)=CC=CC(C)=CC(=O)Nc1ccc(O)cc1	·	-2.1%[201 µM]	·	·	-3.5%[201 µM]
COc1ccc(N=Cc2c(O)n(-c3cccc(C)n3)c(=O)c3ccccc23)c(OC)c1	-4.7%	-0.9%	12.6µM*	10.4%	5.2%
CC(C)OC(=O)CN1C(=O)S/C(=C/c2ccc(N3CCCCC3)o2)C1=O	93.1%	7.4%	11.2µM*	-7.0%	0.7%
CCCCNC(=O)Cn1c(=O)n(C)c2ccccc21	1.0%	-2.3%	0.0%	-3.1%	5.7%
Nc1c(Cl)cc(Cl)cc1Cl	9.6%	-0.6%	·	18.8%[21.7 µM]	1.3%
O=C1c2cccc3c(N4CCCCC4)ccc(c23)C(=O)N1c1cccc(O)c1	68.7%	2.8%	11.2µM*	5.4%	-6.4%
OC[C@@H]1O[C@@H](n2cnc3c(SCc4ccccc4)ncnc32)[C@@H](O)[C@H]1O	2.6%[14.2 µM]	·	·	·	·
O=C1/C(=C/c2ccc(N3CCCC3)cc2)NC(=S)N1C1CC1	216.3%	1.0%	17.8µM*	-22.7%	1.0%
CCN(CC)c1ccc(/C=c2\sc3nc4ccccc4n3c2=O)c(O)c1	-29.7%	50.1µM*[fluorescent]	?	?	-18.6%

From PubChem
